Test results reported in PubChem BioAssay AID1508622 (National Center for Advancing Translational Sciences (NCATS), 2021).
Calls of active or inactive are those of the source. The call rests on the fitted dose curve; in most records, active means well fitted activation curve with a large enough effect; inconclusive means small, poorly fitted or top-dose-only effect; inactive means no such curve, though single readings can be large or run the other way.

Assay: Confirmatory qHTS for Identification of Small Molecule Activators of Huntingtin-Antisense Promoter Activity
Settings: HEK293 HTT-AS promoter firefly luciferase reporter, 24 h; series mostly up to 57.5 µM
Procedure, shortened: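 HEK293 luciferase reporter cells, 2,500/well, cultured 24 h, then exposed to compounds at up to 57.5 uM final for 24 h at 37C. Firefly luciferase luminescence read; normalized to vehicle (0%) and zero RLU (-100%).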

Potency, inactive:
Cc1ccc(C)c(N2CCN(C(=O)Cn3cnc4nc5c(cc4c3=O)CCCC5)CC2)c1
Cc1ccc(NC(=O)C2CCCN2S(=O)(=O)c2cccc3nsnc23)cc1Cl (centres undefined)
CCN(CC)S(=O)(=O)c1ccc2c(c1)N(CC(=O)N1CCN(c3cccc(C(F)(F)F)c3)CC1)C(=O)CO2
COc1cccc([C@@H](C)NCCCc2ccccc2Cl)c1
Fc1ccc(N2CCN(c3ncnc4c3nc3n4CCCCC3)CC2)cc1
COc1ccc(NC(=O)c2ccc(-c3nc(CSc4ccccc4)c(C)o3)cc2)c(OC)c1
CCN(CC)c1ccc(NC(=O)c2sc3nc(-c4ccccc4)cn3c2C)cc1
Cc1nnc(N2CCN(c3cccc(C(F)(F)F)c3)CC2)c2c1nnn2Cc1ccccc1
Cc1ccccc1Cn1c(=O)n(Cc2ccco2)c(=O)c2oc3ccccc3c21
Cc1oc(-c2ccc(C(=O)Nc3cccc(C(F)(F)F)c3)cc2)nc1CSc1ccccc1
COc1ccc(-c2cccc(NS(=O)(=O)c3cc(C)c(OC)c(C)c3C)c2)nn1
Cc1ccccc1OCc1ccc(-c2nc(C#N)c(NCc3cccnc3)o2)o1
O=C(C1CCC(CNS(=O)(=O)c2cccs2)CC1)N1CCN(c2ccc(Cl)cc2)CC1 (centres undefined)
COc1cccc(NC(=O)CN2CCCN(S(=O)(=O)c3ccc(Br)cc3)CC2)c1
Cc1ccc(Cl)cc1N1CCN(C(=O)Cn2cnc3nc4c(cc3c2=O)CCCC4)CC1
COc1ccc(Cn2c(SCc3ccc(C(=O)NC4CCCC4)cc3)nc3ccncc32)cc1
CCOc1ccc(CN2CCc3nc(N4CCN(c5ccccn5)CC4)ncc3C2)cc1OC
CC(C)c1ccc(Nc2c(-c3ccccn3)nc3ccccn23)cc1
Cc1cccc(N2CCN(S(=O)(=O)c3cc(C(=O)Nc4ccc(Oc5ccccc5)cc4)ccc3F)CC2C)c1 (centres undefined)
CCOC(=O)C1CCC(CN(Cc2ccc(Cl)cc2)S(=O)(=O)c2cc(Cl)cc(Cl)c2)CC1 (centres undefined)
CCOc1ccc(-c2cc(C)n3nc(C(=O)Nc4ccc(C)c(C)c4)cc3n2)cc1
CCCC(=O)c1ccc(OC(=O)c2c(-c3ccccc3Cl)noc2C)cc1
COc1ccccc1CNC(=O)Cn1c(=O)oc2cc(S(=O)(=O)N3CCC(C)CC3)ccc21
CCc1ccc(NC(=O)c2ccc(F)c(S(=O)(=O)NCCc3ccc(OC)c(OC)c3)c2)cc1
